The results in this text go back to paper PMC7862700, “An all-to-all approach to the identification of sequence-specific readers for epigenetic DNA modifications on cytosine”.

Assay in all cases: DAPPL (digital affinity profiling via proximity ligation, sequencing); 10 mM Tris-HCl pH 7.5, 50 mM NaCl, 1 mM DTT, 4% glycerol, room temperature, 30 min; GST-TFs on glutathione beads, 16-mer random dsDNA library, 0.1% formaldehyde crosslink after washing; high values mean tight binding
Conditions in all cases: protein: recombinant; tags: N-terminal GST; dsDNA, one strand shown

Test [1] addresses T1, FLI1 (Homo sapiens, UniProt Q01543 1-452).
T1 sequence: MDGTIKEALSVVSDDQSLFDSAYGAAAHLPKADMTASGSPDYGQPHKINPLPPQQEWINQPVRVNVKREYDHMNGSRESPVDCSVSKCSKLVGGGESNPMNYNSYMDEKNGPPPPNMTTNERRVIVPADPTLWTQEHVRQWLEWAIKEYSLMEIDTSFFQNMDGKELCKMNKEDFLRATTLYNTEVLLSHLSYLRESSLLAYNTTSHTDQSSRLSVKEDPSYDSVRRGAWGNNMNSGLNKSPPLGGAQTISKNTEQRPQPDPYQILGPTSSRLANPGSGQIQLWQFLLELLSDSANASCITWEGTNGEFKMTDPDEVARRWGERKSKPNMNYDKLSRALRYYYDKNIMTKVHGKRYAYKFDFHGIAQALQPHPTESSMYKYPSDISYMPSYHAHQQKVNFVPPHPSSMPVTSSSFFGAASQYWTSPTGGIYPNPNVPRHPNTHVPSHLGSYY
In short, it runs like this:
(§1)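 Human transcription factors fused to GST were expressed in yeast, captured on glutathione beads, given DNA barcodes and pooled with a GST-only negative control. Pools were incubated with 200 nmole of a 16-mer random double-stranded DNA library in Tris/NaCl/DTT/glycerol buffer at room temperature for 30 min. They were then washed, crosslinked with 0.1% formaldehyde, proximity-ligated (BsaI/T4 ligase, 1 h, 37 °C), PCR-amplified and sequenced on an Illumina NextSeq500. Binding signal is each 6-mer's read frequency for a factor divided by its frequency for the GST control.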

In test [2] the target is T2, ELK1 (Homo sapiens, UniProt P19419 1-428).
T2 sequence: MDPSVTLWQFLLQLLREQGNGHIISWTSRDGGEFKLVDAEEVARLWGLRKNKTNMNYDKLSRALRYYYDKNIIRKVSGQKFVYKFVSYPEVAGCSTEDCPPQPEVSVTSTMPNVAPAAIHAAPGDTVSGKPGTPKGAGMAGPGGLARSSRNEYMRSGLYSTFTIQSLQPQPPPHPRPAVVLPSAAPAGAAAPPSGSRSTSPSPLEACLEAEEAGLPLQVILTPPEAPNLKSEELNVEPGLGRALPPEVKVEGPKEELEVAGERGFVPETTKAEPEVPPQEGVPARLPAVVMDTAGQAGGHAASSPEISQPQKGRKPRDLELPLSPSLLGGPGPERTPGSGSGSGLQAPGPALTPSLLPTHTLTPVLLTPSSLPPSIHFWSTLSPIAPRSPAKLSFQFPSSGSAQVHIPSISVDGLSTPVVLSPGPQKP
Put shortly:
as §1

In test [3] the target is T3, GABPA (Homo sapiens, UniProt Q06546 1-454).
T3 sequence: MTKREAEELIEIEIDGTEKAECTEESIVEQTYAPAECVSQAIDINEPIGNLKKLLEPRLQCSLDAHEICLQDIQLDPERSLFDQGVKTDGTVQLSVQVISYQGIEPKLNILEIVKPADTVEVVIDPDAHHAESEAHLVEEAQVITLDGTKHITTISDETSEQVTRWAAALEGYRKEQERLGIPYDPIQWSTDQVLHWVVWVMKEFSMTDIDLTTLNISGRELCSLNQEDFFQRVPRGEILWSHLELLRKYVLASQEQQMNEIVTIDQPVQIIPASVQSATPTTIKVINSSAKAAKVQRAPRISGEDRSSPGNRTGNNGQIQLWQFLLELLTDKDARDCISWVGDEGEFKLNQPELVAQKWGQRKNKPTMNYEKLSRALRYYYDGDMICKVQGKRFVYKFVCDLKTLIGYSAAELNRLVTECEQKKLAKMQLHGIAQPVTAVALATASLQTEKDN
Put shortly: as §1

Test [4] deals with T4, ERG (Homo sapiens, UniProt P11308 1-479).
T4 sequence: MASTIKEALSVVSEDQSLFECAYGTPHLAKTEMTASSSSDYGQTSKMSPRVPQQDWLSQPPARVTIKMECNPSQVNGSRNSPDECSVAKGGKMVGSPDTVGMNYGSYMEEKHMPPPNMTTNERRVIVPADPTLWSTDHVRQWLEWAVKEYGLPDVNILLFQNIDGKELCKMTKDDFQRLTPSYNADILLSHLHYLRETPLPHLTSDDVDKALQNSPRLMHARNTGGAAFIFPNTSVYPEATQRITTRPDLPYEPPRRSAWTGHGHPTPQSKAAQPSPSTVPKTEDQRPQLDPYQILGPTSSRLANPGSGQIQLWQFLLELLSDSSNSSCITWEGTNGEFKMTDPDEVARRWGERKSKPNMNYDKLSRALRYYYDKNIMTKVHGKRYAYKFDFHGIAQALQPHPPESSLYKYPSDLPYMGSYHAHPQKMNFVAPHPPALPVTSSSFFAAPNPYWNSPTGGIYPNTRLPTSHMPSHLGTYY
In short, it runs like this:
as §1

Test [5] addresses ELF1 (Homo sapiens, UniProt P32519 1-619). Put shortly: as §1
Test [6] has as its target T5, EHF (Homo sapiens, UniProt Q9NZC4 1-300).
T5 sequence: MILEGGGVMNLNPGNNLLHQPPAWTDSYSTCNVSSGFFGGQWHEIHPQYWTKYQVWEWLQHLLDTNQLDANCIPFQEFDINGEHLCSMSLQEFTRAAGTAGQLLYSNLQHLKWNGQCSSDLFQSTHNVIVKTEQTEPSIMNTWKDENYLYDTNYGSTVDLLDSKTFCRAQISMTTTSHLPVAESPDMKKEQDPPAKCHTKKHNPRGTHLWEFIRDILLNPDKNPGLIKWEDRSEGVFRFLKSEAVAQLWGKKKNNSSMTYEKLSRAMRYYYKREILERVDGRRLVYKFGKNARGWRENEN
In short, it runs like this: as §1

The target in test [7] is SPI1 (Homo sapiens, UniProt P17947 1-270). In short, it runs like this:
as §1

Test [8] has as its target SPIB (Homo sapiens, UniProt Q01892 1-262). In short, it runs like this:
as §1

The target of test [9] is T6, ELK3 (Homo sapiens, UniProt P41970 1-407).
T6 sequence: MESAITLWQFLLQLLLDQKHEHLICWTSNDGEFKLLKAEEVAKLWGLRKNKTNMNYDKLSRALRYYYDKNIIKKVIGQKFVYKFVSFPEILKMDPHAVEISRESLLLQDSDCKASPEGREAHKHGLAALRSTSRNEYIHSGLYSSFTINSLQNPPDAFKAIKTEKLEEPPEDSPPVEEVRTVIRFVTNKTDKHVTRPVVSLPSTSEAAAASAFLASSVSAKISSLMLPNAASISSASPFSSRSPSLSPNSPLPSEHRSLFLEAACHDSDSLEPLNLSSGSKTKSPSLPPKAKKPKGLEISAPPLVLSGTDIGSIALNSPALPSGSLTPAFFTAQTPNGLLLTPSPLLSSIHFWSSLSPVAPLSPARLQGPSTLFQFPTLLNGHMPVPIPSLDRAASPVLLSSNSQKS
In short, it runs like this:
as §1

Chain of ELF1 (P32519 whole entry): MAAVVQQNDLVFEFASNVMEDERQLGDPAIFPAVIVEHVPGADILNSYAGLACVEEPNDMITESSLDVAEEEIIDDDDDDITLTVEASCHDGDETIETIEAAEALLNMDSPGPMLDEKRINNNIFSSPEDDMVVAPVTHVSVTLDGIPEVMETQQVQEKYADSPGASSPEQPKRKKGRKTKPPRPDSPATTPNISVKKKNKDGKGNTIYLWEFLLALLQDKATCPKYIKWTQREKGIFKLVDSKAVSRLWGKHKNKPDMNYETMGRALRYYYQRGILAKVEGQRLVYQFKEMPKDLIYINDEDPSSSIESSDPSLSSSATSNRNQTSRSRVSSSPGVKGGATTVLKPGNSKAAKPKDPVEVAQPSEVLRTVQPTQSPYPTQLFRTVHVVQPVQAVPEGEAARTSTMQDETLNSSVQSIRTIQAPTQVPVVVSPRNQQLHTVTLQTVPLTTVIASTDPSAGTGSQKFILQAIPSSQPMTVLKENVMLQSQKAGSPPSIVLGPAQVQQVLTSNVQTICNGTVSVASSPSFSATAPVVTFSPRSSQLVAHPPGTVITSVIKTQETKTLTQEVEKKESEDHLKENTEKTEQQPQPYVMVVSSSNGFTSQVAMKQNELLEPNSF
Chain of SPIB (Q01892 whole entry): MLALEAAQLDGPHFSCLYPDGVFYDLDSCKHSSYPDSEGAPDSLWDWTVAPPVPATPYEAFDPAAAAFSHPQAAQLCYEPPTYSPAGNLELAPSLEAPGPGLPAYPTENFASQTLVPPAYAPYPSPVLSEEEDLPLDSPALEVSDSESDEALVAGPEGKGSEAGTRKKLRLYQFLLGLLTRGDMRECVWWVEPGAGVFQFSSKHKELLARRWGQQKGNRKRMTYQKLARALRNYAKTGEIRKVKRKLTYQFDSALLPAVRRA

Regarding GTATTC, the binding signal was 1.33 fold enrichment (6-mer frequency, TF over GST control) in test [1]; 1.17 fold enrichment (6-mer frequency, TF over GST control) in [2]; 1.26 fold enrichment (6-mer frequency, TF over GST control) in [3]; 1.19 fold enrichment (6-mer frequency, TF over GST control) in [4]; 1.22 fold enrichment (6-mer frequency, TF over GST control) in test [5]; 1.27 fold enrichment (6-mer frequency, TF over GST control) in test [6]. The binding signal in [7] was 1.31 fold enrichment (6-mer frequency, TF over GST control); in [8] it was 1.25 fold enrichment (6-mer frequency, TF over GST control); in test [9] it was 1.3 fold enrichment (6-mer frequency, TF over GST control).
With TACCGA, the binding signal in test [1] is 1.26 fold enrichment (6-mer frequency, TF over GST control); in test [2], 1.1 fold enrichment (6-mer frequency, TF over GST control); in test [3] it was 1.13 fold enrichment (6-mer frequency, TF over GST control); in test [4], 1.07 fold enrichment (6-mer frequency, TF over GST control); in test [5], 1.17 fold enrichment (6-mer frequency, TF over GST control); in test [6], 1.1 fold enrichment (6-mer frequency, TF over GST control). Further, the binding signal was 1.12 fold enrichment (6-mer frequency, TF over GST control) in [7]; 1.16 fold enrichment (6-mer frequency, TF over GST control) in test [8]; 1.12 fold enrichment (6-mer frequency, TF over GST control) in [9].
With TCCCAA, the binding signal is 1.14 fold enrichment (6-mer frequency, TF over GST control) in [1]; 1.2 fold enrichment (6-mer frequency, TF over GST control) in test [2]; 1.25 fold enrichment (6-mer frequency, TF over GST control) in [3]; 1.28 fold enrichment (6-mer frequency, TF over GST control) in test [4]; 1.3 fold enrichment (6-mer frequency, TF over GST control) in test [5]; 1.31 fold enrichment (6-mer frequency, TF over GST control) in [6]. The binding signal in test [7] was 1.2 fold enrichment (6-mer frequency, TF over GST control); in test [8], 1.15 fold enrichment (6-mer frequency, TF over GST control); in test [9] it was 1.28 fold enrichment (6-mer frequency, TF over GST control).
As to TCTTTT, the binding signal was 1.46 fold enrichment (6-mer frequency, TF over GST control) in [1]; 1.38 fold enrichment (6-mer frequency, TF over GST control) in test [2]; 1.45 fold enrichment (6-mer frequency, TF over GST control) in [3]; 1.36 fold enrichment (6-mer frequency, TF over GST control) in [4]; 1.47 fold enrichment (6-mer frequency, TF over GST control) in test [5]; 1.53 fold enrichment (6-mer frequency, TF over GST control) in test [6]. Further, the binding signal in test [7] was 2.09 fold enrichment (6-mer frequency, TF over GST control); in test [8] it was 1.61 fold enrichment (6-mer frequency, TF over GST control); in [9], 1.51 fold enrichment (6-mer frequency, TF over GST control).
With CGACCG, the binding signal in test [1] was 1.2 fold enrichment (6-mer frequency, TF over GST control); in [2] it was 1.19 fold enrichment (6-mer frequency, TF over GST control); in test [3], 1.21 fold enrichment (6-mer frequency, TF over GST control); in test [4] it was 1.36 fold enrichment (6-mer frequency, TF over GST control); in [5], 1.17 fold enrichment (6-mer frequency, TF over GST control); in [6], 1.11 fold enrichment (6-mer frequency, TF over GST control). Besides, the binding signal is 1.06 fold enrichment (6-mer frequency, TF over GST control) in test [7]; 1.07 fold enrichment (6-mer frequency, TF over GST control) in [8]; 1.21 fold enrichment (6-mer frequency, TF over GST control) in [9].
For CTAAAT, the binding signal in [1] is 1.34 fold enrichment (6-mer frequency, TF over GST control); in [2] it was 1.36 fold enrichment (6-mer frequency, TF over GST control); in [3] it was 1.31 fold enrichment (6-mer frequency, TF over GST control); in test [4] it was 1.34 fold enrichment (6-mer frequency, TF over GST control); in test [5] it was 1.3 fold enrichment (6-mer frequency, TF over GST control); in test [6] it was 1.34 fold enrichment (6-mer frequency, TF over GST control). The binding signal in [7] is 1.37 fold enrichment (6-mer frequency, TF over GST control); in test [8], 1.38 fold enrichment (6-mer frequency, TF over GST control); in test [9] it was 1.37 fold enrichment (6-mer frequency, TF over GST control).
As to CACCAT, the binding signal in test [1] was 1.2 fold enrichment (6-mer frequency, TF over GST control); in [2], 1.16 fold enrichment (6-mer frequency, TF over GST control); in test [3], 1.06 fold enrichment (6-mer frequency, TF over GST control); in test [4], 1.08 fold enrichment (6-mer frequency, TF over GST control); in test [5] it was 1.14 fold enrichment (6-mer frequency, TF over GST control); in test [6] it was 1.12 fold enrichment (6-mer frequency, TF over GST control). Besides, the binding signal in test [7] is 1.03 fold enrichment (6-mer frequency, TF over GST control); in test [8] it was 1 fold enrichment (6-mer frequency, TF over GST control); in [9] it was 1.22 fold enrichment (6-mer frequency, TF over GST control).
Take TGAATG: the binding signal in test [1] was 1.16 fold enrichment (6-mer frequency, TF over GST control); in test [2], 1.28 fold enrichment (6-mer frequency, TF over GST control); in test [3], 1.17 fold enrichment (6-mer frequency, TF over GST control); in [4] it was 1.21 fold enrichment (6-mer frequency, TF over GST control); in test [5] it was 1.2 fold enrichment (6-mer frequency, TF over GST control); in test [6], 1.19 fold enrichment (6-mer frequency, TF over GST control). The binding signal in test [7] was 1.26 fold enrichment (6-mer frequency, TF over GST control); in test [8] it was 1.23 fold enrichment (6-mer frequency, TF over GST control); in [9] it was 1.09 fold enrichment (6-mer frequency, TF over GST control).
